# This is a sample that favours compounds with a hit; in the whole collection about 9.3% have one here.
# VACV mCherry inh = qHTS for Stage-Specific Inhibitors of Vaccinia Orthopoxvirus: mCherry Reporter Primary qHTS. Vaccinia virus mCherry reporter infection, fluorescence. Potency, µM (titrated, usually from 36.5 µM), for inactives: at the top dose activity change, negative = inhibition, actives largely listed as inhibitors. actives 0.63% (n = 310,000). AID 720579, 2013; calls by dose curve; tested in A549 cells; also: potency is read from the fitted curve at half-maximal effect; nearly all actives have a fitted effect of over 35% in size
# Sm TGR block = qHTS Assay for the Inhibitors of Schistosoma Mansoni Peroxiredoxins | Schistosoma mansoni thioredoxin glutathione reductase (TGR), Q962Y6 | purified TGR, DTNB reduction, TNB absorbance 405 nm | Potency, µM (doses to about 114 µM), without a hit: top-dose activity change, negative = inhibition, usual class: inhibitors | actives 3% (n = 360,000); also: potency is read from the fitted curve at half-maximal effect; nearly all actives have a fitted effect of over 60% in size
#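 First, TGR (20 nM dispensed) and NADPH were mixed with compound. Second, a 15 min room-temperature incubation followed. Third, further NADPH and then DTNB were added to start the reaction. Finally, TNB absorbance was monitored kinetically.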
# HCMV inh = qHTS Assay for inhibitors of the human cytomegalovirus (HCMV); actives 4.5% (n = 410,000); activity change, negative = inhibition, % at 57.5 µM; HFF cells, HCMV-luciferase reporter, 72 h; active compounds read low; in the data active = activity change below about -60%; inconclusive = no clear call, values can overlap the other calls; inactive = above about -39%
#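 Compounds were evaluated in HFFs infected with an HCMV luciferase reporter virus (MOI 1 PFU/cell). Luciferase in lysates collected 72 h post infection served as the replication measure.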
# HCV inh = qHTS Assay for Inhibitors of Hepatitis C Virus (HCV). Potency, µM (doses to about 41.8 µM), without a hit: top-dose activity change, negative = inhibition, usual class: inhibitors. Huh7.5.1 HCVcc-Cre infection, luciferase reporter, 44 h. actives 3.4% (n = 340,000). AID 651820, 2012; also: potency is read from the fitted curve at half-maximal effect
#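 Reporter virus HCVcc-Cre (~0.5 moi) infects cells exposed to compound; seeding density 1,000 cells/well with 4 h settling beforehand. Luminescence, 15 sec read, taken 44 h post-infection following a 15 min RT substrate incubation.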
# VACV Venus inh = qHTS for Stage-Specific Inhibitors of Vaccinia Orthopoxvirus: Venus Reporter Primary qHTS | Vaccinia virus Venus reporter expression, fluorescence | Potency, µM (top dose mostly 36.5 µM), for the others: at the highest dose activity change, negative = inhibition, hits mostly inhibitors | actives 0.46% (n = 330,000) | AID 720580, 2013; calls by dose curve; tested in A549 cells; also: potency is read from the fitted curve at half-maximal effect; nearly all actives have a fitted effect of over 30% in size
# FMDV inh = High Throughput Screening for Foot and Mouth Disease Virus Antivirals; FMDV antiviral cell-based qHTS; Potency, µM (titrated, usually from 57.9 µM), for the others: at the highest dose activity change, negative = inhibition, most hits filed as inhibitors; actives 1.2% (n = 410,000); calls by dose curve; tested in HEK293T cells; also: read-out not given here; potency is read from the fitted curve at half-maximal effect; nearly all actives have a fitted effect of over 45% in size
# * marks the source's active call; other numbers are inactive results; i = inactive; u = inconclusive; x = no result shown; [ ] = remark or other dose. Unless noted, calls follow the shape of the dose curve; as a rule, active = well fitted curve in the direction sought with a large enough effect; inconclusive = small, poorly fitted or top-dose-only effect, or another doubt; inactive = no such curve, though single readings can be large; an effect the other way counts as inactive or inconclusive. % is scaled to controls: 0 for no effect and ±100 for the full control effect.
SMILES,VACV mCherry inh,Sm TGR block,HCMV inh,HCV inh,VACV Venus inh,FMDV inh
CCOC(=O)C1=C(COC(=O)Cc2ccccc2)NC(=O)NC1C (centres undefined),x,1.2%,-17.0,9.4%,x,-19.4%
CCN(CC)C(=O)Oc1ccc2ccccc2c1Cl,-13.2%,-10.3%,-26.6,-5.7%,4.2%,40.5%
N#Cc1sc2nc3c(c(-c4ccco4)c2c1N)CCCC3,-14.7%,-0.1%,u,7.94µM*,-15.0%,u
CCOC(=O)C(C)Oc1ccc(NC(=O)C(Cl)(Cl)Cl)cc1 (centres undefined),-11.4%,-2.2%,-8.7,2.7%,-10.5%,-2.7%
Cc1cccnc1N(C(=O)Nc1ccccc1)C1=NCC(C)(C)S1,-8.4%,5.7%,1.6,1.1%,0.0%,11.1%
COc1ccc(N2CCC(CNC(=O)Nc3ccc(OC)cc3OC)C2)cc1 (centres undefined),-15.7%,44.7µM*,-80.1*,u,10µM*,-17.5%
CCc1ccc(/C=C2\SC(=S)N(CCCC(=O)NC3=NCCS3)C2=O)cc1,-6.4%,x,-74.3*,x,-16.3%,14.1µM*
COc1ccc(C2CN=NC2C(=O)c2ccccc2)cc1 (centres undefined),-10.0%,u,-64.4*,-25.8%,-20.0%,38.8%
CCCCN(C(=O)c1ccco1)c1c(N)n(CCC)c(=O)[nH]c1=O,x,-7.6%,18.9,-13.5%,x,-19.6%
O=C(N/N=C/c1ccc(Cl)cc1)c1ccc2nc[nH]c2c1,u,x,-17.9,x,-9.6%,17.0%
CCCCN1C(=O)c2ccc(C(=O)Nc3ccc(C)c(S(=O)(=O)N(C)C)c3)cc2C1=O,-14.0%,-2.9%,-27.6,u,-11.4%,17.8µM*
Cc1ccc(Cl)cc1-n1ncc2c(NC3CCCCC3)ncnc21,-21.5%,3.6%,-78.2*,x,-9.5%,u
Cc1c(C(=O)NCc2ccc(Cl)c(Cl)c2)sc(=O)n1Cc1ccc(S(=O)(=O)N(C)C)cc1,-5.6%,x,-16.1,x,-17.8%,22.4µM*
COc1cc2c(cc1NC(=O)CSc1ccccc1)oc1ccccc12,x,4.9%,u,u,x,72.5%
CC(=O)Nc1ccc(-c2csc(Nc3cc(C)ccn3)n2)cc1,-28.1%,-1.3%,-61.5*,u,-15.0%,u
CC1(C)CC(=O)C2=C(C1)N(CC1CCCO1)C(=O)NC2(C(F)(F)F)C(F)(F)F (centres undefined),-20.9%,-24.3%,16.0,-1.7%,1.2%,x
Cc1cccc(NC(=O)NCc2ccc3[nH]c(C)cc3c2)c1,i,-0.2%,5.9,16.1%,-11.0%,30.2%
CCCCCn1c(CCCNC(=O)c2cccc(C)c2)nc2ccccc21,-20.6%,6.3%,-85.1*,x,u,u
COc1cccc(OC)c1C(=O)Nc1nnc(-c2ccc(F)cc2)s1,x,5.8%,-28.7,-8.8%,x,7.5%
Cc1ccc(/C=N/Nc2cccc(C(=O)O)c2)s1,i,-9.9%,118.9,12.7%,-9.5%,3.55µM*
O=C(CCCc1ccccc1)N=C1SC2CS(=O)(=O)CC2N1c1ccccc1F (centres undefined),-26.1%,-4.0%,-27.1,17.2%,-8.5%,-4.4%
COC(=O)/C=C1\SC(=NC(=O)c2ccc(-c3ccccc3)cc2)NC1=O,i,x,61.5,0.8%,-4.9%,u
O=C(O)c1ccccc1NC(=O)c1ccccc1Nc1ccccc1,x,-2.1%,-69.8*,3.5%,x,-24.4%
Cc1cccnc1CN1CCN(C(=O)c2cc(COc3ccc4ncccc4c3)on2)CC1,u,-1.7%,-82.9*,3.98µM*,-26.0%,12.6µM*
O=C(Nc1ccc(N2CCN(C(=O)c3ccccc3)CC2)cc1)c1ccc(Br)o1,x,-10.0%,-25.1,u,-29.3%,0.0%
SMILES,VACV mCherry inh,Sm TGR block,HCMV inh,HCV inh,VACV Venus inh,FMDV inh
COc1ccc(Cl)cc1N1C(=O)C2CCCN2C1c1sccc1C (centres undefined),x,10.0%,-2.9,10.6%,x,-3.7%
C=CCN(CC=C)CCOc1cccc2ccccc12,-19.8%,6.6%,7.2,2.2%,-7.9%,-18.7%
Cc1ccc(C2=Nc3ccccc3N=C(c3ccco3)C2)c(O)c1,x,-14.5%,37.9,15.5%,-11.2%,-12.6%
CC1CCN(C(=O)c2scc3c2OCCO3)CC1,-6.4%,-27.2%,-63.2*,1.3%,0.8%,2.2%
COc1ccc(NC(=O)[C@@H](NC(=O)c2ccccc2F)C(C)C)cc1S(=O)(=O)N1CCOCC1,-18.8%,2.1%,26.2,27.2%,-14.1%,6.6%
CC(=O)NCc1cc(Cl)c2cccnc2c1O,x,-21.0%,x,x,x,x
COc1cc(NC(=O)c2ccc(C)cc2C)ccc1NC(=O)c1cc2ccccc2o1,x,-0.3%,-81.8*,u,x,-30.5%
COc1ccc(-c2cc(CN3C(=O)c4ccccc4C3=O)on2)cc1,u,x,20.5,20.2%,1.4%,x
COc1ccc(C[C@H]2CN3C(=NC[C@@H]3Cc3ccccc3)N2CCNC(=O)c2ccc(C)c(Br)c2)cc1,u,11.2µM*,x,u,12.6µM*,u
COc1ccc(-c2nc(/C=C3\C(C)=Nc4ccccc43)c(O)o2)cc1,-16.7%,44.7µM*,-8.7,u,-10.0%,5.5%
CCN(CC)c1ccc(NC(=O)CNCc2ccccc2Cl)c(C)c1,u,-18.5%,-102.6*,-29.1%,-22.2%,10.2%
CCc1cccc(CC)c1NC(=O)Cc1csc(C)n1,6.9%,u,-5.7,x,5.8%,-16.2%
Cc1nc2cc(C(F)(F)F)ccc2n1C1CCN(CC(=O)NC(C)(C)C)CC1,x,0.9%,-81.8*,-8.7%,x,-17.4%
CC(NC(=S)NC1CCCCC1)c1ccc(C(C)(C)C)cc1 (centres undefined),-18.4%,-24.0%,-97.2*,u,u,0.0%
COc1cc(NC(=O)c2ccccc2)c(OC)cc1NC(=O)CN1CCN(c2ccccn2)CC1,x,-0.1%,0.3,u,-2.5%,u
Cc1cccc(Cn2cc(/C=C/[N+](=O)[O-])c3ccccc32)c1,x,-0.1%,-98.9*,u,x,u
Cc1ccc(NNC(N)=S)cc1Cl,x,39.8µM*,11.2,28.3%,x,0.0%
CC(Oc1ccccc1)C(=O)N1CCC2(CC1)Oc1ccc(F)cc1C(=O)C21CC(c2cccnc2)=NO1 (centres undefined),-11.1%,x,0.0,-3.9%,-17.5%,-28.8%
CC1CCCCC1NC(=O)C1CCN(c2c3c(nc4ncnn24)CCC3)CC1 (centres undefined),-10.7%,-1.5%,0.0,u,-0.7%,-28.7%
COc1ccc(N2C(=O)CC(NC3CCCCNC3=O)C2=O)cc1 (centres undefined),-12.4%,20µM*,23.2,4.8%,-5.6%,-3.1%
O=C(NCc1ccco1)/C(=C\c1ccco1)NC(=O)c1cccs1,1.4%,28.2µM*,-13.1,19.9%,6.8%,-4.2%

# Bioassay records from PubChem BioAssay.
